Screening data as filed in PubChem.
The full list was thinned out, with hits kept by preference.
FECH inh – blocks human mitochondrial ferrochelatase activity. P22830. purified FECH, Ni-mesoporphyrin absorbance 550 nm. calls only at 10 µM (by protocol). 3.3% of 20,000 active. AID 1671448;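 active means enzyme reaction rate more than 3 SD below the solvent-only control wells on the same plate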;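 further: lower slope than DMSO wells means FECH inhibition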
Target sequence (P22830 whole entry, looked up): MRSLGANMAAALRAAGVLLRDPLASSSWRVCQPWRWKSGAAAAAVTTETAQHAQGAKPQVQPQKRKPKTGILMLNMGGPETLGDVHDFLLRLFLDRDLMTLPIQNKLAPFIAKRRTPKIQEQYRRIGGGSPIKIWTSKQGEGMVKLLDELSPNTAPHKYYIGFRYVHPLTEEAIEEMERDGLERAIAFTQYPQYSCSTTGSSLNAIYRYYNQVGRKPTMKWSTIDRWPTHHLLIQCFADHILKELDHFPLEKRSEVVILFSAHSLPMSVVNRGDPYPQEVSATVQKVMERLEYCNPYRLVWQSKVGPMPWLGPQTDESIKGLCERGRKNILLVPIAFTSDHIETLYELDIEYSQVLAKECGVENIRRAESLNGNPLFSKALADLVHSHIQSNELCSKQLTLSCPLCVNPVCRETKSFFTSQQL
An asterisk follows results filed as active; i = inactive; + = active, no number.

SMILES	FECH inh
CCOc1ccc(S(=O)(=O)NCCn2c(C(F)(F)F)nc3cccnc32)cc1	+
CCOc1ccc(Nc2nc(NCc3ccccc3OC)nc3c2cnn3-c2ccccc2)cc1	i
COc1cccc(Nc2nc(NCCC(C)C)nc3c2cnn3-c2ccccc2)c1	i
Cc1ccc(OCC(=O)Nc2cc(C)nn2-c2ncnc3c2cnn3-c2ccc(Cl)cc2)cc1	i
CC(C)c1ccc2cc(C(=O)N3C[C@H](N(C)C)C[C@H]3CO)[nH]c2c1	i
COc1ccccc1NCc1cc(=O)n2[nH]c(-c3ccc(C(C)(C)C)cc3)nc2n1	i
CCC(=O)Nc1cccc(C(=O)NCc2nc(Cc3cccs3)no2)c1	i
COc1ccc(NCc2cc(=O)n3[nH]c(NCc4ccccc4)nc3n2)cc1	i
CC(=O)Nc1ccc(NC(=O)CN2C(=O)CN(C)C(=O)c3ccccc32)cc1	i
COc1ccc(NC(=O)CN2CCN(Cc3ccccc3C)S2(=O)=O)cc1	i
CCOC(=O)c1ccccc1NC(=O)CN1CCN(Cc2ccc(F)cc2Cl)S1(=O)=O	+
COc1ccccc1NC(=O)Nc1nc(CC(=O)NC(C)(C)C)cs1	i
COc1ccc(NC(=O)CSCc2nc(-c3ccc(OC)c(OC)c3)no2)cc1	i
c1coc(Cn2ccnc2-c2ccc(-c3ccn[nH]3)s2)c1	i
Cc1ccccc1NCc1cc(=O)n2[nH]c(-c3ccccc3C)nc2n1	+
COc1cccc(Nc2nc(N3CCCCC3)nc3c2cnn3-c2ccccc2)c1	i
Cc1cccc(C)c1NC(=O)CSCc1nc(-c2ccccc2)no1	i
CC(C)(C)CNC(=O)c1[nH]cnc1C(=O)NC1CCC(O)CC1 (stereo unspecified)	i
O=C(Nc1ccc2nc(CCc3ccccc3)[nH]c2c1)C1CCN(S(=O)(=O)N2CCOCC2)CC1	i
CC(=O)Nc1ccc(NC(=O)Cn2nc(N3CCN(c4ccc(F)cc4)CC3)ccc2=O)cc1	i
Cc1ccc(NC(=O)CC(=O)NCCSc2nccn2C)c(C)c1	i
O=C(NC1CCc2ccccc21)c1nc[nH]c1C(=O)NCc1ccccn1 (stereo unspecified)	+
Cn1ccnc1-c1nccn1CCn1cccn1	i
Cc1ccc(C2=CC(c3ccc(F)cc3)n3nc(NS(C)(=O)=O)nc3N2)cc1 (stereo unspecified)	i
Cc1[nH]cnc1-c1nccn1Cc1cn2ccsc2n1	i
SMILES	FECH inh
CCc1cc(Sc2ccc(NC(=O)c3cc(OC)cc(OC)c3)cc2)n2ncnc2n1	i
Cc1cc(NC(=O)c2ccccc2C)n(-c2ncnc3c2cnn3-c2cccc(Cl)c2)n1	i
Cc1ccc(C(C)NCc2cn(CCC(N)=O)c3ccccc23)cc1C (stereo unspecified)	i
Cc1nc2sccn2c1C(=O)N(C)Cc1cn[nH]c1-c1ccccc1	i
O=C(NCCN1CCCCCC1)C1CCN(c2ccc(-c3ccccc3)nn2)CC1	i
CCOc1ccc(CC(=O)Nc2cc(C)nn2-c2ncnc3c2cnn3-c2cccc(Cl)c2)cc1	i
Cc1ccnc(N2CCCC(C(=O)NCCc3ccc(S(N)(=O)=O)cc3)C2)n1 (stereo unspecified)	i
Cc1ccc(C2=CC(c3ccc(Cl)cc3)n3nc(NC(=O)c4ccccc4F)nc3N2)cc1 (stereo unspecified)	i
CC(C)c1nc(CCNC(=O)C2CCCN(C3CCCCC3)C2)no1 (stereo unspecified)	i
CCOc1ccc(S(=O)(=O)NCCn2c(-c3ccc(F)cc3)nc3cccnc32)cc1	i
CCC(C(=O)Nc1ccc(Nc2nc(C)cc(Nc3ccccc3)n2)cc1)c1ccccc1 (stereo unspecified)	i
O=c1cc(CNc2ccc(Cl)cc2)nc2nc(NCc3ccccc3)[nH]n12	+
CCOC(=O)c1ccccc1NC(=O)NCCn1c(-c2ccncc2)nc2cccnc21	+
CCc1ccccc1-c1c(-c2ccccc2)ncn1CCC(=O)OC	i
O=c1cc(CNc2ccccc2)nc2nc(NCc3ccccc3)[nH]n12	i
CCOc1ccc(C2CC(=O)NCc3nc4cc(C)ccn4c32)cn1 (stereo unspecified)	i
Cc1ccc(C(=O)N(Cc2nc3nc(C)cc(C)n3n2)c2cccc(Cl)c2)cc1	i
CCC(CC)n1ncc(C)c1NC(=O)C(=O)c1ccco1	i
COc1cccc(C(=O)Nc2cccc(OCc3cc(=O)n4ccc(C)cc4n3)c2)c1	i
Cc1ccc(Nc2nc(N3CCOCC3)nc3c2cnn3-c2ccccc2)cc1C	i
O=C(CN1CCN(Cc2ccc(F)cc2Cl)S1(=O)=O)Nc1ccccc1Cl	i
CCOc1ccc(NC(=O)CN2CCCN(Cc3cccc(F)c3)S2(=O)=O)cc1	i
Cc1ccc(NC(=O)COc2ccccc2F)cc1OCc1cc(=O)n2cccc(C)c2n1	i
CN(CC(=O)NCc1cccs1)S(=O)(=O)c1ccc(C(=O)N2CCOCC2)s1	i
CN1CCC2(CC1)CN(C(=O)[C@@]13CC[C@@](C)(OC1=O)C3(C)C)CCN2C	i
SMILES	FECH inh
CCOc1ccc(Nc2nc(N(CC)CC)nc3c2cnn3-c2ccccc2)cc1	i
COc1ccc(CNc2nc3nc(CNc4ccccc4OC)cc(=O)n3[nH]2)cc1	+
CCc1ccccc1NCc1nc2nc(C)c(Cc3ccc(Cl)cc3)c(=O)n2[nH]1	+
O=S(=O)(c1ccc(Br)cc1)N1CCN(c2cc(-c3ccc(F)cc3)ncn2)CC1	i
Cc1cc(Nc2ccccc2)nc(Nc2ccc(NC(=O)CCC3CCCCC3)cc2)n1	i
CCCNC(=O)C1CCC(Cn2c(=O)c3sccc3n(CC(=O)NCCC(C)C)c2=O)CC1 (stereo unspecified)	i
Cc1cccc(CN2CCCN(CC(=O)Nc3cccc(C)c3)S2(=O)=O)c1	i
CN(Cc1cc(C(C)(C)C)n[nH]1)Cc1ncc[nH]1	i
COCCn1c(CNS(=O)(=O)c2ccc(CC(C)C)cc2)nc2cccnc21	+
COc1ccc(NC(=O)CN2CCN(Cc3ccccc3Cl)S2(=O)=O)cc1OC	i
CCc1[nH]c2c(CNC(=O)C3CCN(CCOC)CC3)cc(C)cc2c1C	i
COc1ccc(C)cc1-c1cncnc1	i
CCc1cc(CN(C)C2CCN(C(=O)c3ccccn3)CC2)on1	i
CC(C)c1ccc2c(c1)-c1ccccc1S(=O)(=O)N2CC(=O)NCc1cccnc1	+
CCCc1cc(Sc2ccc(NS(=O)(=O)c3ccc(Cl)cc3)cc2)n2ncnc2n1	i
Cn1nc(C(=O)NCc2ccccc2)c2c1CCN(C(=O)c1ccccc1Cl)C2	i
O=C(CSc1cc(N2CCCCC2)ncn1)NC1CCCC1	+
CCc1ccc(-n2c(CN3CCN(S(=O)(=O)c4ccc(C)c(C)c4)CC3)nc3cccnc32)cc1	i
COc1ccc(S(=O)(=O)Nc2cnc(N(CC(C)C)CC(C)C)c(C(=O)O)c2)cc1	+
Cc1cccc(N(Cc2nc3nc(C)cc(C)n3n2)C(=O)C(C)C)c1	+
Cc1cccc(C(C(=O)NCc2nnc3n2CCC3)N(C)C)c1 (stereo unspecified)	i
O=C(Nc1ccc(Cl)cc1)N1CCC(n2cnc3cccnc32)CC1	i
CCn1nc(C)c(NC(=O)CNCc2ccc3c(c2)OCO3)c1C	i
CCOC(=O)CCc1c(C)nc2nc(CNc3cc(Cl)ccc3OC)[nH]n2c1=O	i
Cc1ccc(S(=O)(=O)N(Cc2ccccc2C)c2nc3nc(C)cc(C)n3n2)cc1	+
CCc1nc2nc(C)c(NC(=O)Nc3ccc(F)c(Cl)c3)c(=O)n2[nH]1	i
Cc1cccc(OC2CN(c3nc(-c4ccccn4)nc4c3CCNC4)C2)c1	i
